Each structure is given as a SMILES string. Unmarked numbers belong to inactive results. Results filed as inconclusive are left out. Active and inactive are the calls of the source. Unless noted, the call rests on the fitted dose curve; in most records, active means well fitted curve in the direction sought with a large enough effect in the repeat runs; inconclusive means weak or mixed curves; inactive means no such curve, though single readings can be large; an effect the other way counts as inactive or inconclusive.

Assay [1] in a line: qHTS assay to identify small molecule agonists of the hypoxia (HIF-1) signaling pathway - cell viability counter screen (AID 1224844; calls by dose curve; further: nearly all actives have a fitted effect of over 50% in size; further: potency means the concentration at half of the fitted maximal effect). In short, it runs like this:
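HRE-bla ME-180 cells in medium with 0.5% dialyzed FBS were preincubated 5 hrs at 37C, exposed to compounds for 17 hrs, then viability was read as CellTiter-Glo luminescence after 30 min at room temperature, in the reporter wells.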
For orientation: qHTS replaces the single test concentration by a dilution series.

Assay [2] can be described thus: qHTS assay to identify small molecule agonists of the hypoxia (HIF-1) signaling pathway (AID 1224846; active means well fitted activation curve with a large enough effect in the signal ratio in the repeat runs, not every such curve was filed as active; the % refers to the signal ratio). In short, it runs like this:
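HRE-bla ME-180 cells (beta-lactamase reporter under hypoxia response element) were plated at 2,000 cells/well in medium with 0.5% dialyzed FBS, rested 5 hrs, then given compounds in DMSO for 17 hrs at 37C, 5% CO2. Reporter induction was read with CCF4-AM FRET substrate.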

Assay [3] can be described thus: qHTS assay to identify small molecule antagonists of the estrogen related receptor (ERR) signaling pathway from Tox21 library (AID 1224848). Further: nearly all actives have a fitted effect of over 50% in size. Further: potency means the concentration at half of the fitted maximal effect. Summed up: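 Reading was by luminescence 30 min after ONE-Glo addition. Before that, ERR cells at 2,000 per well had rested 6 h at 37 C/5% CO2 and then received pin-tooled compounds in DMSO for 18 h at 37 C.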
The nature of assay [4]: qHTS assay to identify small molecule agonists of the estrogen related receptor (ERR) signaling pathway from Tox21 library (AID 1224849; calls by dose curve; further: nearly all actives have a fitted effect of over 15% in size). As to conditions: ERR reporter cell line, ONE-Glo luciferase, 18 h; at 92.4 µM (top of the series) unless noted. In short, it runs like this: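 ERR reporter cell line (NTP) seeded, rested 6 h at 37 C/5% CO2, then pinned with Tox21 compounds in DMSO. After 18 h at 37 C, ONE-Glo luciferase luminescence was read following 30 min at room temperature.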

Assay [5] can be described thus: qHTS RealTime-Glo MT Cell Viability Assay in HepG2 cells - 24 hour (AID 1224867). Further: nearly all actives have a fitted effect of over 50% in size. Further: potency means the concentration at half of the fitted maximal effect. Summed up: (§1)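 Cell number in HepG2 cultures estimated from NanoLuc luminescence generated by metabolic reduction of a prosubstrate by living cells. The homogeneous, nonlytic format allowed repeated reads at 0, 8, 16, 24, 32 and 40 h of compound exposure.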
Assay [6] can be described thus: A CellTox Green Cytotoxicity Assay to monitor cytotoxicity in HEK293 cells - 0 hour (AID 1224869). Further: nearly all actives have a fitted effect of over 50% in size. In short, it runs like this:
(§2)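 HEK293 cells premixed with CellTox Green dye were seeded at 600 cells/well and left 5 h at 37 C/5% CO2 before pin transfer of 23 nL compound in DMSO. Fluorescence from dye bound to dead-cell DNA was read during 40 h treatment.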

Assay [7] in a line: qHTS RealTime-Glo MT Cell Viability Assay in HepG2 cells - 40 hour (AID 1224870). Further: nearly all actives have a fitted effect of over 50% in size. Further: potency means the concentration at half of the fitted maximal effect. Summed up: (§3)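 Real-time viability: cells seeded at 600 per well together with NanoLuc and cell-permeant prosubstrate, compounds added after 5 h incubation. Luminescence tracked at 0, 8, 16, 24, 32 and 40 h of exposure.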
A short description of assay [8]: A CellTox Green Cytotoxicity Assay to monitor cytotoxicity in HEK293 cells - 40 hour (AID 1224871). Further: nearly all actives have a fitted effect of over 45% in size. Further: potency means the concentration at half of the fitted maximal effect. In short, it runs like this: as §2
The nature of assay [9]: qHTS RealTime-Glo MT Cell Viability Assay in HEK293 cells - 16 hour (AID 1224872). Summed up: (§4)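 Homogeneous bioluminescent viability format in HEK293 cells (600 cells/well). Following 5 h at 37 C/5% CO2, 23 nL compound was pintooled; the signal was measured repeatedly during 40 h incubation.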
Assay [10] in a line: qHTS RealTime-Glo MT Cell Viability Assay in HepG2 cells - 8 hour (AID 1224873). Further: nearly all actives have a fitted effect of over 55% in size. Further: potency means the concentration at half of the fitted maximal effect. In short, it runs like this: as §3
Assay [11] in a line: qHTS RealTime-Glo MT Cell Viability Assay in HEK293 cells - 40 hour (AID 1224874). Further: nearly all actives have a fitted effect of over 50% in size. Further: potency means the concentration at half of the fitted maximal effect. Particulars: RealTime-Glo luminescence; max response: hits give low values. In short, it runs like this:
(§5)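 HEK293 cells mixed with RealTime-Glo reagents (NanoLuc plus cell-permeant prosubstrate) at 600 cells/well, preincubated 5 h at 37 C/5% CO2, then given 23 nL compound in DMSO. Nonlytic luminescence from viable cells was read at 0, 8, 16, 24, 32 and 40 h.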

Assay [12] in a line: A CellTox Green Cytotoxicity Assay to monitor cytotoxicity in HEK293 cells - 24 hour (AID 1224875). Further: nearly all actives have a fitted effect of over 45% in size. Further: potency means the concentration at half of the fitted maximal effect. In short, it runs like this: as §2
A short description of assay [13]: qHTS RealTime-Glo MT Cell Viability Assay in HepG2 cells - 32 hour (AID 1224877). Further: nearly all actives have a fitted effect of over 55% in size. Further: potency means the concentration at half of the fitted maximal effect. In short, it runs like this:
as §1

Assay [14] is described as follows: qHTS RealTime-Glo MT Cell Viability Assay in HEK293 cells - 0 hour (AID 1224880). Further: top concentration of the series differs between compounds; nearly all actives have a fitted effect of over 45% in size. In short, it runs like this:
as §5

The nature of assay [15]: qHTS assay to identify small molecule agonists of H2AX (AID 1224845; active means well fitted activation curve with a large enough effect in the signal ratio in the repeat runs, not every such curve was filed as active; the % refers to the signal ratio). In short, it runs like this:
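Phospho-H2AX Ser139 measured by HTRF (ex 320 nm; em 665 and 620 nm) after 24 hr antibody incubation. Compounds, 15 concentrations, 0.76% DMSO, were applied to CHO-K1 cells for 3hr at 37C before lysis.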

Assay [16] can be described thus: qHTS RealTime-Glo MT Cell Viability Assay in HEK293 cells - 32 hour (AID 1224868). In short, it runs like this: as §4
The nature of assay [17]: A CellTox Green Cytotoxicity Assay to monitor cytotoxicity in HepG2 cells - 16 hour (AID 1224876). Further: nearly all actives have a fitted effect of over 45% in size. Further: potency means the concentration at half of the fitted maximal effect. In short, it runs like this:
(§6)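 HepG2 cells were seeded together with the CellTox Green dye at 600 cells/well, left 5 h at 37 C/5% CO2, then given compounds in DMSO. Fluorescence from dye bound to dead-cell DNA was read repeatedly over 40 h of treatment at 37 C.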

Assay [18] can be described thus: A CellTox Green Cytotoxicity Assay to monitor cytotoxicity in HepG2 cells - 24 hour (AID 1224878). Further: nearly all actives have a fitted effect of over 45% in size. Further: potency means the concentration at half of the fitted maximal effect. Summed up:
as §6

The nature of assay [19]: A CellTox Green Cytotoxicity Assay to monitor cytotoxicity in HepG2 cells - 40 hour (AID 1224879). Further: nearly all actives have a fitted effect of over 40% in size. Further: potency means the concentration at half of the fitted maximal effect. Summed up: as §6
Assay [20] in a line: qHTS assay to identify small molecule agonists of H2AX - cell viability counter screen (AID 1224847; calls by dose curve; further: top concentration of the series differs between compounds; nearly all actives have a fitted effect of over 30% in size). Summed up:
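Viability of CHO-K1 (wild type) cells after 3 hr compound exposure was measured by CellTiter-Glo luminescence.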
On the % scale 0 is the no-effect control and ±100 the full control effect.

With `COc1cc(C(C)(C)C)c(O)c(C(C)(C)C)c1`, the Potency result in assay [1], in assay [3], in assay [5], in [6], in assay [7] and in assay [9] was “inactive” throughout. For the same molecule, the Potency entry in assay [10], in assay [13] and in assay [14] was “inactive” throughout. In addition, in assay [2], the outcome was inactive. Also, the activity change, positive = activation in [4] is -4.21%. Also, the Potency in assay [8] and in [12] was 43.6 µM (active) each time. The max response in assay [11] is 1.44%.
For `CC(C)=CCCC(C)CC=O` (configuration not stated), the Potency result in assay [1], in assay [15], in assay [5], in assay [16], in assay [6] and in assay [7] was “inactive” throughout. Also, the Potency result in assay [8], in assay [9], in [10], in assay [12], in assay [17] and in [13] was “inactive” in each case. The Potency entry in assay [18], in assay [19] and in [14] was “inactive” in each case. The max response in assay [11] is -1.27%.
Regarding `Cn1c(=O)c2c(ncn2CC(O)CO)n(C)c1=O` (configuration not stated), the Potency entry in assay [1], in [15], in assay [3], in [5], in assay [16] and in [6] was “inactive” in each case. Besides, the Potency result in assay [7], in assay [8], in [9], in [10], in [12] and in assay [13] was “inactive” each time. The Potency result in assay [19] was “inactive”. For the same molecule, the activity change, positive = activation in assay [4] is 6.5% [at 42.5 µM]. The max response in [11] is 2.79%.
Turning to `CC/C(=C\C(=N/O)C(N)=O)C(C)[N+](=O)[O-]` (configuration not stated), the Potency entry in assay [1], in assay [20], in assay [3], in assay [5], in assay [16] and in assay [6] was “inactive” in each case. The Potency result in assay [7], in assay [9], in assay [10], in assay [17], in assay [13] and in assay [18] was “inactive” each time. In addition, the Potency result in assay [19] and in assay [14] was “inactive” each time. For the same molecule, the molecule was called inactive in assay [2]. Besides, the activity change, positive = activation in assay [4] was 4.01%. In addition, the max response in [11] is 22.3%.
As for `CC(=O)Nc1ccc(/C=N/NC(N)=S)cc1`, the Potency entry in [1], in assay [20], in [5], in [16], in assay [6] and in assay [7] was “inactive” each time. Also, the Potency result in assay [8], in [10], in assay [12], in assay [17], in assay [13] and in assay [18] was “inactive” each time. Besides, the Potency result in assay [19] and in assay [14] was “inactive” throughout. Moreover, in assay [2], the molecule was classed as inactive. Also, the max response in assay [11] is 0.836%.
Take `CCCCCCCC/C=C\CCCCCCCC(N)=O`: the Potency entry in assay [1], in assay [15], in [3], in assay [5], in assay [6] and in [7] was “inactive” each time. Moreover, the Potency result in [10], in assay [17], in [13] and in [14] was “inactive” in each case. The activity change, positive = activation in [4] is -4.69%. The Potency was 24.5 µM (active) in [18] and 34.7 µM (active) in assay [19].
As to `NC(N)=NN=C(/C=C/c1ccc([N+](=O)[O-])o1)/C=C/c1ccc([N+](=O)[O-])o1`, the Potency in [1] is 8.49 µM (active); in assay [3] it was 2.66 µM (active); in [5] it was 1.69 µM (active); in assay [7] it was 1.51 µM (active); in [8] it was 8.49 µM (active); in assay [10], 4.25 µM (active). Also, the Potency in assay [11] was 0.848 µM (active); in assay [12] it was 10.7 µM (active); in assay [17] it was 3.79 µM (active); in [13], 1.51 µM (active); in [18], 2.13 µM (active); in assay [19] it was 1.69 µM (active). Besides, the Potency entry in assay [15], in assay [6] and in assay [14] was “inactive” in each case. The activity change, positive = activation in assay [4] is -66.8% [at 42.5 µM].
With `CC1CCc2cc(F)cc3c(=O)c(C(=O)O)cn1c23` (configuration not stated), the Potency entry in assay [1], in [15], in assay [20], in assay [5], in [16] and in assay [6] was “inactive” throughout. Also, the Potency entry in assay [7], in [8], in assay [10], in assay [12], in [17] and in assay [13] was “inactive” in each case. Further, the Potency entry in assay [18] and in [19] was “inactive” throughout. In addition, in [11], the max response was 7.68%.

(Values after PubChem BioAssay (Tox21).)
